PubChem BioAssay AID588342 (National Center for Advancing Translational Sciences (NCATS), 2011)
The whole screen tested about 360,000 compounds, of which about 25,000 (6.9%) were called active. A call without a number means that no potency is given here. About 9% were inconclusive and are not listed. Calls come from the whole dose curve; as a rule, active = well fitted inhibition curve with a large enough effect; inconclusive = small, poorly fitted or top-dose-only effect; inactive = flat fitted curve, though single readings scatter. Only a selection was taken, and actives are over-represented in it overall.

biological target: Luciferin 4-monooxygenase (Photinus pyralis) (UniProt P08659); assay: qHTS profiling assay for firefly luciferase inhibitor/activator using purifed enzyme and Km concentrations of substrates (counterscreen for miR-21 project); settings: purified FLuc, luminescence inhibition; series mostly up to 57.5 µM; note: nearly all actives have a fitted effect of over 55% in size
Sequence (P08659 whole entry, looked up): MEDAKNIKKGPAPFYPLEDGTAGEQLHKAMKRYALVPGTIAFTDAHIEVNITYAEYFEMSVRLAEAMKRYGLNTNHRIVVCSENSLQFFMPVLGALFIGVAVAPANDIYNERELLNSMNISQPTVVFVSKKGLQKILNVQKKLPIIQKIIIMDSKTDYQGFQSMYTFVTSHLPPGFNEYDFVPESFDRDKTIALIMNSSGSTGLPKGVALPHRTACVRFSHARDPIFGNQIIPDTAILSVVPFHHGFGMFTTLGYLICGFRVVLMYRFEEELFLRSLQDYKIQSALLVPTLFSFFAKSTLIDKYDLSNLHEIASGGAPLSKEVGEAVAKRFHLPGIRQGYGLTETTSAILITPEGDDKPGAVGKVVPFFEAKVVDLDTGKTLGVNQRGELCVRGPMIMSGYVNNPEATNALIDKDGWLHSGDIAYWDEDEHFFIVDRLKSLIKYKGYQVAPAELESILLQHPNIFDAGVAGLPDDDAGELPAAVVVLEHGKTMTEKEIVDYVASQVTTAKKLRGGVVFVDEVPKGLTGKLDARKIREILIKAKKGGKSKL
Summary of the method: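 Purified P. pyralis luciferase (10nM final) with 10uM D-luciferin and 10uM ATP (Km levels) in 50mM Tris acetate pH 7.5, 10mM Mg acetate, 0.01% Tween-20, 0.05% BSA; qHTS 6-point titration, ~60 µM downward; luminescence read.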
Potency is the fitted concentration of half-maximal effect.

| SMILES | Potency |
| --- | --- |
| COc1ccc(-c2noc(CCCC(=O)NC3CCCC3)n2)cc1OC | inactive |
| Cc1ccccc1CSc1nnc(-c2cccnc2)n1N | inactive |
| COc1ccccc1-c1cnn2c(N3CCOCC3)cc(C)nc12 | 6.01 µM (active) |
| CCOCCn1ccc2c(OCC(=O)NCc3ccc(C)cc3)cccc2c1=O | inactive |
| Cc1nc2ccc(NC(=O)C(F)(F)F)cc2o1 | inactive |
| Cc1ccsc1C(=O)OCC(=O)Nc1cccc(F)c1 | inactive |
| CCc1ccc(-c2cc(C(=O)NCc3ccco3)c3ccccc3n2)s1 | 5.36 µM (active) |
| COc1ccc(S(=O)(=O)N(C)CC(=O)Nc2ccc3c(c2)OCCO3)cc1OC | inactive |
| Cc1cccc(-n2ncc(C(=O)N3CCC(C)CC3)c2C2CCN(C(=O)OC(C)(C)C)CC2)c1 | inactive |
| COC(=O)c1sccc1S(=O)(=O)N(CC(=O)Nc1ccc(C)c(F)c1)c1ccc(C)c(C)c1 | inactive |
| COc1ccc(OC)c(NC(=O)Cn2c(=O)n(Cc3ccccc3)c(=O)c3ccccc32)c1 | inactive |
| COc1ccc(/C(O)=C2/C(=O)C(=O)N(c3nc(C)c(C)s3)C2c2ccco2)cc1 (configuration not stated) | inactive |
| O=C(Cc1ccccc1)Nc1sc2c(c1C(=O)Nc1ccc(Br)cc1)CCC2 | inactive |
| Brc1ccc(CN2CC[C@H]3C=CCc4cccc(c43)C2)cc1 | inactive |
| COc1ccc(C(CC(=O)Nc2ccc(C)cc2)NC(=O)C(F)(F)F)cc1 (configuration not stated) | inactive |
| COc1ccc(NS(=O)(=O)c2ccc(NC(=O)c3ccc(N(C)S(C)(=O)=O)cc3)cc2)cc1 | inactive |
| CCOc1ccc(C2NC(=S)NC3=C2CCc2ccccc23)cc1 (configuration not stated) | 21.3 µM (active) |
| Cc1ccc(CNC(=O)Cc2cn(C)c3ccccc23)cc1 | 15.1 µM (active) |
| COc1ccc(OC)c(CNC(=O)CCc2nc(-c3cccs3)no2)c1 | inactive |

| SMILES | Potency |
| --- | --- |
| COc1ccc2nc(NC(=O)NC3CCCCC3)sc2c1 | 9.53 µM (active) |
| CCCCc1ccc(NC(=O)CN2C(=O)NC(Cc3ccccc3)C2=O)cc1 (configuration not stated) | inactive |
| COc1ccccc1CCC(=O)NNC(=O)c1ccncc1 | inactive |
| CCOc1ccc(C(C(=O)NCCOC)N(CCOC)C(=O)CCC(=O)Nc2ccccn2)cc1 (configuration not stated) | inactive |
| COc1cccc2sc(N(CCCN(C)C)C(=O)C(c3ccccc3)c3ccccc3)nc12 | inactive |
| O=C(CCn1c(=O)c2sccc2n(Cc2ccc(F)cc2)c1=O)NCc1ccc2c(c1)OCO2 | inactive |
| Cc1ccc(-c2cc(C(F)(F)F)c(C#N)c(SCC(=O)Nc3ccccc3)n2)cc1 | inactive |
| COc1cc(OC)cc(-c2c(-c3cccs3)c3cc(-c4ccc(OC)nc4)ccc3n2C)c1 | inactive |
| O=C(NCC(=O)N(Cc1cccs1)C(C(=O)NC1CCCCC1)c1ccco1)c1cccs1 (configuration not stated) | inactive |
| O=C(NCc1cccc(Cl)c1)C1=CC=CN2CCS(=O)(=O)N=C12 | inactive |
| COc1cc(C(=O)Nc2ccc(OCc3cc(=O)n4ccc(C)cc4n3)cc2)cc(OC)c1OC | inactive |
| Cc1ccc(CNC(=O)CSc2c3c(nc4cc(Cl)ccc24)CCCC3)cc1 | inactive |
| CCOc1cc(C2C(C(=O)Nc3ccc(OC)cc3)=C(C)Nc3nc(SC)nn32)ccc1O (configuration not stated) | inactive |
| COc1ccc(CNC(=O)c2cc3c(s2)-c2ccccc2OC3)cc1 | inactive |
| CCN(CC)C(CNC(=O)CSc1nnnn1-c1cccc(F)c1)c1ccco1 (configuration not stated) | inactive |
| CC(C)NS(=O)(=O)c1ccc(NC(=O)C2CCCCC2)cc1 | inactive |
| COC(=O)c1ccc(-c2nc3cc(NC(C)=O)ccc3o2)cc1 | inactive |
| Cc1ccc(C)c2c1cc(C)c1nnc(SCC(=O)Nc3cccc(C(=O)O)c3)n12 | inactive |
